Activity calls are given as the source filed them. How the source made its calls: active means hit-call score of the fitted dose curve at least 0.9, where 1 is the maximum; inactive means score below 0.9.

The AC50 is the concentration giving half of the maximal activity seen.

The assay can be described thus: APR_HepG2_MitoticArrest_72hr: Apredica 72-hour HepG2 Assay for Mitotic Arrest (AID 2282918). The settings on record: high-content imaging, actives raise or lower the signal. As to the method:
APR_HepG2_72hr is a cell-based, multiplexed-readout assay that uses HepG2, a human liver cell line, with measurements taken at 72 hours after chemical dosing in a 384-well plate.APR_HepG2_MitoticArrest_72hr is one of 10 assay component(s) measured or calculated from the APR_HepG2_72hr assay. It is designed to make measurements of cell phenotype, a form of morphology reporter, as detected with fluorescence intensity signals by HCS Fluorescent Imaging technology.Data from the assay component APR_HepG2_MitoticArrest_72hr was analyzed into 1 assay endpoint. This assay endpoint, APR_HepG2_MitoticArrest_72hr, was analyzed with bidirectional fitting relative to DMSO as the negative control and baseline of activity. Using a type of morphology reporter, measures of protein for gain or loss-of-signal activity can be used to understand the signaling at the pathway-level as they relate to the gene . Furthermore, this assay endpoint can be referred to as a primary readout, because this assay has produced multiple assay endpoints where this one serves a signaling function. To generalize the intended target to other relatable targets, this assay endpoint is annotated to the cell cycle intended target family, where the subfamily is arrest.
Cells were treated with dimethyl sulfoxide (DMSO) as a solvent control at a final concentration of 0.5% v/v or with compounds in DMSO with a resulting final DMSO concentration of 0.5% v/v. Compound treatment was done at concentrations of 0.39, 0.78, 1.56, 3.12, 6.24, 12.5, 25, 50, 100, and 200 uM in duplicate on each plate. Cells were treated with compounds for 1, 24, or 72 hr. Carbonyl […] m-chloro-phenylhydrazone (CCCP) and taxol were used as positive controls for mitochondrial function and cytoskeletal stability, respectively; DMSO served as the negative control for this experiment. Cells were fixed by the direct addition of 50 uL formaldehyde in Hank's Balanced Salt Solution (HBSS) to a final concentration of 3.7%. After incubation in the fixation medium for 30 min at room temperature (293-298 K), cells were rinsed twice with HBSS and treated with cell permeabilization buffer (16 uL of 0.5% Triton X-100) for 10 min at room temperature (293-298 K) before labeling. For mitochondrial membrane potential and mitochondrial measurements, pre-fixed cells were incubated with 50 uL of MitoTracker Red CMXRos (Invitrogen) at a concentration of 250 nM for 30 min before fixation. In the remaining cases, post-fixed cells were labeled by incubation with a multiplexed mixture of primary antibodies in HBSS for 60 min at room temperature (293-298 K) to detect immunoreactivity of c-Jun (1:500), phospho-histone H3 (1:100), phospho-histone H2A.x (1:200), p53 (1:400), alpha-tubulin (1:200) and Hoechst 33342 (2 ug/mL). Cells were labeled for multiplexed imaging on two separate plates: a) Hoechst 33342, MitoTracker Red, phospho-histone H3, and alpha-tubulin, and b) Hoechst 33342, phospho-histone H2A.x, and c-Jun. A final rinse with HBSS (50 uL) was performed before analysis. The primary and secondary antibodies for the proteins were phospho-histone H3 (rabbit anti-phospho-histone H3 and FITC-donkey anti-rabbit IgG), phospho-histone H2A.x (mouse anti-phospho-histone H2A.x and FITC-donkey anti-mouse IgG), c-Jun (rabbit anti-phospho-c-Jun and Cy3-donkey anti-rabbit IgG), p53 (sheep anti-p53 and Cy5-donkey anti-sheep IgG), alpha-tubulin (mouse anti-alpha-tubulin and Cy5-donkey anti-mouse IgG). These antibodies are available as the CellCiphr HepG2 assay kit (Millipore).Digital images of each well were captured using a Cellomics ArrayScan VTI (Thermo Scientific Cellomics) (0.8 NA objective, 0.63x optical coupler, and XF-93 filter set) at 20x magnification. The images were acquired using the autofocus feature of the ArrayScan instrument, which entails the following steps. First, the camera focuses on channel 1 (Hoechst 33342), where nuclei are identified. Second, a Z offset of 1 um is used for capturing mitochondria (MitoTracker Red). […]
Turning to `CCNc1nc(Cl)nc(NC(C)(C)C)n1`, the result was inactive. The same measure, in the same setting: in the case of `CCCCc1ccccc1` it was “inactive”. `CCOc1ccc(C(C)(C)COCc2cccc(Oc3ccccc3)c2)cc1`: the AC50 was 66.6 µM (active). Regarding `O=P1(N(CCCl)CCCl)NCCCO1` (stereo not given), the outcome was inactive. On the same count and under the same terms, to `ClC(Cl)c1ccccc1` belongs “inactive”. On the same count and under the same terms, in the case of `COCCOCCO` it was “inactive”; in that of `CCOC(=O)c1ccccc1C(=O)OCC`, “inactive”. Still for that read-out and setting: to `Cc1cccc(N)c1` belongs “inactive”. Take `CC(Cc1ccc(OCC(=O)O)cc1)NCC(O)c1csc(C(F)(F)F)n1` (stereo not given): the outcome was inactive.

As to `Cc1ccc([N+](=O)[O-])cc1C`, the call was inactive. Still for that read-out and setting: in the case of `CCN(CC)c1ccccc1` it was “inactive”; in that of `[N-]=[N+]=[N-]`, “inactive”; in that of `CC(C)(C)c1ccc(O)cc1`, “inactive”. In the case of `CCCCN(CCCC)SN(C)C(=O)Oc1cccc2c1OC(C)(C)C2`, the AC50 is 54.1 µM (active). On to `Nc1cc2c3c(c1)C(c1ccccc1)=N[C@@H](NC(=O)c1cccnc1)C(=O)N3CC2`, for which the compound was called inactive.

Consider `CCOS(=O)(=O)OCC`, for which the compound was called inactive. Take `Cc1ccc(O)cc1C`: the call was inactive.

Regarding `CN(C)C(=O)Cl`, the compound was called inactive. Same read-out and setting: to `Nc1ccc(Cl)cc1` belongs “inactive”. The same measure, in the same setting: to `OCC1CO1` (stereo not given) belongs “inactive”. With `CCC(C)(C)c1ccc(O)cc1`, the AC50 is 121 µM (active).

For `c1nc[nH]n1`, the result was inactive. Still for that read-out and setting: to `CCOP(=S)(OCC)SCSCC` belongs “inactive”.

With `CCCCCCCc1ccc(O)cc1`, the compound was called inactive. As to `c1ccc(OP(Oc2ccccc2)Oc2ccccc2)cc1`, the half-maximal activity concentration (AC50) was 113 µM (active). Turning to `CCC1(c2ccccc2)C(=O)N=C(O)NC1=O` (stereo not given), the compound was called inactive. On the same count and under the same terms, in the case of `ClC(Cl)(Cl)c1ccccc1` it was “inactive”; in that of `Cc1ccc(N)cc1N`, “inactive”. Same read-out and setting: in the case of `CCCCN(CCCC)N=O` it was “inactive”; in that of `c1ccc2c(c1)Nc1ccccc1S2`, “inactive”. For `CCCN(CCC)c1c([N+](=O)[O-])cc(C(C)C)cc1[N+](=O)[O-]`, the AC50 was 31.6 µM (active). For the compound `CC(C)(C)OOC(C)(C)C`, the call was inactive. With `O=C(O)C(Cl)Cl`, the compound was classed as inactive. The same measure, in the same setting: in the case of `CC(Cl)(Cl)C(=O)O` it was “inactive”. For `O=P(Oc1ccccc1)(Oc1ccccc1)Oc1ccccc1`, the half-maximal activity concentration (AC50) was 62 µM (active). Still for that read-out and setting: in the case of `ClC1=C(Cl)C2(Cl)C3C(Cl)C(Cl)CC3C1(Cl)C2(Cl)Cl` (stereo not given) it was 53.5 µM (active).

In the case of `CSC(C)(C)C=NO`, the call was inactive.

On to `CCOP(=S)(Oc1ccc([N+](=O)[O-])cc1)c1ccccc1` (stereo not given), for which the call was inactive.

Turning to `O=[N+]([O-])c1ccc(Cl)c(Cl)c1`, the compound was classed as inactive. As for `O=[N+]([O-])c1ccccc1`, the compound was classed as inactive.

Values taken from PubChem BioAssay (EPA / NIEHS).
